Assay [1] can be described thus: NCI Yeast Anticancer Drug Screen. Data for the rad50 strain (AID 155).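 Note: 0% = growth of vehicle-only cultures of the same strain.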 The settings on record: S. cerevisiae rad50 strain growth inhibition; at 50.0 µM; stronger effect = higher value. An outline of the steps:
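Genetically altered yeast (DNA repair pathway); compound treatment; growth inhibition vs vehicle ctrl.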

A short description of assay [2]: NCI Yeast Anticancer Drug Screen. Data for the mec2-1 strain (AID 157). As to conditions: S. cerevisiae mec2-1 strain, at 50.0 µM, stronger effect = higher value. Put shortly:
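Yeast mec2-1 mutant treated with compound. Readout: growth inhibition vs vehicle controls.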

A short description of assay [3]: NCI Yeast Anticancer Drug Screen. Data for the sgs1 mgt1 strain (AID 161).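 Note: 0% = growth of cultures given vehicle only.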 The settings on record: S. cerevisiae sgs1 mgt1 strain, at 50.0 µM, stronger effect = higher value. An outline of the steps: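 Test agents were incubated with a DNA-repair-mutant yeast strain. Growth was then read and compared against vehicle-treated controls.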
A short description of assay [4]: NCI Yeast Anticancer Drug Screen. Data for the cln2 rad14 strain (AID 165).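 Note: 0% = growth equal to vehicle treated cultures.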 The settings on record: S. cerevisiae cln2 rad14 strain, at 50.0 µM, stronger effect = higher value. Put shortly: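 cln2 rad14 yeast strain; compound exposure; growth inhibition read vs vehicle controls.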
A short description of assay [5]: NCI Yeast Anticancer Drug Screen. Data for the bub3 strain (AID 167). The settings on record: S. cerevisiae bub3 mutant strain, at 50.0 µM, stronger effect = higher value. An outline of the steps: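 Yeast carrying a defined mutation is treated with each compound, and growth is compared with that of vehicle-exposed cells to give inhibition.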
A short description of assay [6]: NCI Yeast Anticancer Drug Screen. Data for the mlh1 rad18 strain (AID 175). The settings on record: S. cerevisiae mlh1 rad18 strain growth inhibition; at 50.0 µM; stronger effect = higher value. Put shortly:
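Yeast w/ defined DNA-repair lesions; compound exposure; growth vs vehicle controls → % inhibition.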

Compounds without any hit were thinned out: in the full panel of roughly 79,000, 15% have a hit. A number with no mark means an inactive call. Calls of active or inactive are those of the source. Cut-off read from the data, not from the text of the source: active = growth inhibition above about 70%; inactive = the rest.

In the case of `CCCC(CCC)=C1C(=O)N=C(N)NC1=O`, the growth inhibition was -6.45% in assay [1]; 4.9% in assay [2]; -2.7% in assay [3]; -9.05% in assay [4]; -7.35% in assay [5]; -16% in assay [6].
With `NC(=O)c1ncn2c(=O)n(CCl)nnc12`, the growth inhibition in assay [1] was 57.4%; in assay [2], 81.6% (active); in assay [3] it was 29.6%; in assay [4], 45.5%; in assay [5] it was 57.5%; in assay [6], 83.5% (active).
With `Nc1ccc2c(c1)C(=O)c1ccccc1C2=O`, the growth inhibition in assay [1] is 4.4%; in assay [2], -1.55%; in assay [3], -12.9%; in assay [4] it was 6.55%; in assay [5], 8.95%; in assay [6], -0.55%.
As for `CC(=O)OC1C=CCC2C(=O)C3=C(C(=O)c4ccccc4C3=O)C(=O)C12` (configuration not stated), the growth inhibition in assay [1] is 72.6% (active); in assay [2], 21.3%; in assay [3] it was 28%; in assay [4], 36.6%; in assay [5] it was 65%; in assay [6] it was 33.2%.
Turning to `COc1ccc2ccccc2c1`, the growth inhibition is -21% in assay [1]; -30% in assay [2]; -12.2% in assay [3]; -23.9% in assay [4]; 1.35% in assay [5]; -31.6% in assay [6].
On to `COc1cc(C(=O)n2c(=O)oc(=O)c3cc([N+](=O)[O-])ccc32)cc(OC)c1OC`, for which the growth inhibition in assay [1] was -15.4%; in assay [2], -6.15%; in assay [3], -16.4%; in assay [4], -6.65%; in assay [5], 1.6%; in assay [6], 2.2%.
In the case of `O=C1CCCC2=C1CC1=C(CCCC1=O)N2c1cccc2ccccc12`, the growth inhibition is 7.7% in assay [1]; -16% in assay [2]; 12.7% in assay [3]; 9.85% in assay [4]; 21.8% in assay [5]; 28.1% in assay [6].
Turning to `O=C(/C=C/c1ccc(O)cc1)OCC1OC(Oc2cc(O)c3c(c2)OC(c2ccc(O)cc2)CC3=O)C(O)C(O)C1O` (configuration not stated), the growth inhibition in assay [1] was 9.35%; in assay [2], -7.45%; in assay [3] it was 9.6%; in assay [4] it was -16.1%; in assay [5] it was 14.3%; in assay [6], 5.1%.
For `C=C1C(=O)N2CCc3c([nH]c4ccccc34)[C@H]2C[C@@H]1CO`, the growth inhibition was 5.4% in assay [1]; 2.4% in assay [2]; 4.2% in assay [3]; 5% in assay [4]; 7.05% in assay [5]; 10.8% in assay [6].
For the compound `O=C(NN1C(=O)C(Cl)C1c1cccc(Cl)c1)c1ccccc1O` (configuration not stated), the growth inhibition in assay [1] was -58.4%; in assay [2] it was -29.2%; in assay [3], -8.35%; in assay [4] it was -26.6%; in assay [5] it was -40.2%; in assay [6], -17.1%.
As to `CC(C)=NNS(=O)(=O)c1ccc(C)cc1`, the growth inhibition in assay [1] is -7.7%; in assay [2], 14.6%; in assay [3], 2.65%; in assay [4], 7.2%; in assay [5] it was -14.2%; in assay [6], -7.55%.
With `COc1cc(C2=N/C(=C\C=C\c3ccccc3)C(=O)O2)cc(OC)c1OC`, the growth inhibition is 16.8% in assay [1]; 16% in assay [2]; 21.9% in assay [3]; 18.9% in assay [4]; 18.8% in assay [5]; 16.9% in assay [6].
As for `CCOC(=O)Nc1cccc(Cl)c1Cl`, the growth inhibition in assay [1] is -31.1%; in assay [2] it was -39.1%; in assay [3], -22.4%; in assay [4], 6.75%; in assay [5] it was -27.9%; in assay [6] it was -8%.
Consider `CCCCCC1(C=O)C(=O)NC(=O)N1C` (configuration not stated), for which the growth inhibition in assay [1] was 2.25%; in assay [2], -5.45%; in assay [3], -1.45%; in assay [4], -0.45%; in assay [5], -0.05%; in assay [6] it was -8.2%.
For `Cc1ccc(NC(=O)CC2SC(=Nc3cccc(Cl)c3C)NC2=O)cc1` (configuration not stated), the growth inhibition in assay [1] is 30.9%; in assay [2] it was 27.9%; in assay [3] it was 41.5%; in assay [4], 28.7%; in assay [5] it was 26.1%; in assay [6], 11%.
Regarding `CCCCCN(CCOC(=O)c1ccc([N+](=O)[O-])cc1)CCOC(=O)c1ccc([N+](=O)[O-])cc1`, the growth inhibition in assay [1] is 7.5%; in assay [2] it was 4.7%; in assay [3], 7.25%; in assay [4], 7.8%; in assay [5], -2.6%; in assay [6], 7.45%.
For `C/C(O)=C(/C=NC(=S)c1ccncc1)C(=O)Nc1ccccc1`, the growth inhibition in assay [1] is -36.8%; in assay [2] it was -1.8%; in assay [3], -49%; in assay [4] it was -26.5%; in assay [5], -45.1%; in assay [6] it was -36.3%.
Consider `Cc1nc2[nH]ncn2c(=O)c1CCCl`, for which the growth inhibition is 20.9% in assay [1]; -31.9% in assay [2]; -11.9% in assay [3]; -7.55% in assay [4]; 8.1% in assay [5]; 9.4% in assay [6].
As to `CC1(C)CCCN1C(=O)Nc1ccc([N+](=O)[O-])cc1[N+](=O)[O-]`, the growth inhibition is 4.1% in assay [1]; -7.7% in assay [2]; 5.4% in assay [3]; -12.6% in assay [4]; -4.15% in assay [5]; -14.1% in assay [6].
In the case of `COc1ccc2c3c(ccc2c1)C1C(=O)OC(=O)C1CC3` (configuration not stated), the growth inhibition was -2.6% in assay [1]; 8.6% in assay [2]; 6.5% in assay [3]; -36.6% in assay [4]; -5.95% in assay [5]; 11.2% in assay [6].
In the case of `BrC1C2=C(c3ccccc31)C(Br)c1ccccc12` (configuration not stated), the growth inhibition is 14.9% in assay [1]; 4.05% in assay [2]; 15.3% in assay [3]; 28.8% in assay [4]; -12.3% in assay [5]; 1.7% in assay [6].
Take `C[N+](C)(C)c1ccc2ccccc2n1`: the growth inhibition is -9.15% in assay [1]; -1.6% in assay [2]; -19.9% in assay [3]; 1.15% in assay [4]; -8.7% in assay [5]; -2.7% in assay [6].
With `COC(=O)CC1C(OC)OC23CCC1C2(C)CCC1C3CCC2CC(OC3CCCCO3)CCC21C` (configuration not stated), the growth inhibition in assay [1] is 19.1%; in assay [2], 1.15%; in assay [3], 9.55%; in assay [4], 12.6%; in assay [5] it was 3.2%; in assay [6], 18.3%.
With `CC(C)C(NC(=O)OC(C)(C)C)C(=O)O` (configuration not stated), the growth inhibition was -11.3% in assay [1]; 1.2% in assay [2]; 14.7% in assay [3]; -66.3% in assay [4]; 9.45% in assay [5]; -6.9% in assay [6].
Regarding `CC(C)(Oc1ccc2c(=O)cc(-c3ccccc3)oc2c1)C(=O)Nc1c(Cl)cccc1Cl`, the growth inhibition in assay [1] was 7.95%; in assay [2], -18.8%; in assay [3], 10.2%; in assay [4] it was -59%; in assay [5], 9.75%; in assay [6], -14.8%.
`COc1ccc(-c2c(C(C)=O)c(-c3ccccc3)n(C3OC(COC(C)=O)C(OC(C)=O)C(OC(C)=O)C3OC(C)=O)c(=S)c2C#N)cc1` (configuration not stated): the growth inhibition is -17.7% in assay [1]; -25.9% in assay [2]; -26.1% in assay [3]; 7.85% in assay [4]; 0.75% in assay [5]; -36.2% in assay [6].
Turning to `CCO/C=N\C1=C(C#N)SC2=N/C(=C\c3ccco3)C(=O)N21`, the growth inhibition is 6.1% in assay [1]; -19.2% in assay [2]; -7.4% in assay [3]; 5.65% in assay [4]; 0.45% in assay [5]; -17.3% in assay [6].
With `OC1CC2CCCCC2CC1C1CCCCC1` (configuration not stated), the growth inhibition was 4.15% in assay [1]; -11.2% in assay [2]; -7.25% in assay [3]; -25.6% in assay [4]; -23.7% in assay [5]; 0.85% in assay [6].
`COC(=O)Cc1c(C(=O)OC)c(O)cc(O)c1C(=O)OC`: the growth inhibition in assay [1] was 5.85%; in assay [2] it was 5.25%; in assay [3] it was -10.2%; in assay [4], -14.4%; in assay [5], 12.3%; in assay [6], -5.85%.
For `CCCCCCCCCCCC(=O)OCc1ccccc1`, the growth inhibition in assay [1] is -3.9%; in assay [2] it was 17.8%; in assay [3], 3.1%; in assay [4] it was 18.2%; in assay [5], -3.5%; in assay [6], 25.8%.
As for `COc1ccc(C2c3cc4c(cc3OC(C)(O)C2C)OCO4)c(OC)c1OC` (configuration not stated), the growth inhibition in assay [1] is 3.45%; in assay [2], 5.7%; in assay [3] it was -1.4%; in assay [4], -9.25%; in assay [5], -5.1%; in assay [6] it was 18.9%.
Take `O=C(O)COc1cc([N+](=O)[O-])c(Cl)cc1Cl`: the growth inhibition in assay [1] is 7.75%; in assay [2], -11.9%; in assay [3], 18.6%; in assay [4], 15.6%; in assay [5], -1.4%; in assay [6], 20.6%.
Consider `CC(=O)OCC(OC(C)=O)C(OC(C)=O)C(OC(C)=O)C(OC(C)=O)c1cnn(-c2ccccc2)n1` (configuration not stated), for which the growth inhibition was 15.9% in assay [1]; -1.85% in assay [2]; 11.6% in assay [3]; 32.1% in assay [4]; 6.05% in assay [5]; -10.6% in assay [6].
Regarding `CCN(CC)CCOc1cc(C)ccc1C(C)C`, the growth inhibition in assay [1] is -6.05%; in assay [2] it was -12.6%; in assay [3] it was 2.95%; in assay [4] it was -32%; in assay [5], -8.1%; in assay [6] it was 26.4%.
For the compound `S=C(Nc1ccccc1)Nc1ccccn1`, the growth inhibition in assay [1] was 10.1%; in assay [2], -29.6%; in assay [3], 4.05%; in assay [4], -30.8%; in assay [5] it was -4.35%; in assay [6] it was 4.25%.
On to `O=C(O)/C=C\C(Cl)(Cl)Cl`, for which the growth inhibition was -6.35% in assay [1]; -6.6% in assay [2]; -6.7% in assay [3]; 4.15% in assay [4]; -41% in assay [5]; -13.4% in assay [6].
Turning to `NCC(=O)N[C@H]1c2ccsc2/C(=N/O)[C@H]1O`, the growth inhibition in assay [1] is 3.1%; in assay [2], 5.95%; in assay [3], 3.65%; in assay [4], 11.3%; in assay [5], -10.2%; in assay [6] it was 33.2%.

The values are drawn from PubChem BioAssay (NCI).
